# In PubChem BioAssay AID1159580 (chemical genetic matrix, 2015):
# The campaign covered roughly 5,500 compounds. About 2,000 (36%) were called active. Inconclusive results (about 18%) are left out. The list shows a part of the results. Unmarked numbers belong to inactive results. No stated cut-off is given here; in the data, active means normalized growth mostly below about 0.91 (no sharp cut-off); inconclusive means no clear call, values can overlap the other calls; inactive means mostly above about 0.92.
# Assay: chemical genetic growth profiling, strain panel (AID 1159580);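 further: tested at 20 µM; growth read once vehicle control cultures reached saturation at 30 °C; 1 = growth at the plate median or of vehicle wells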
# Details: growth OD
# [1] = S. cerevisiae deletion strains, locus YAL013W, strain DEP1, stronger effect = lower value
# [2] = S. cerevisiae deletion strains, locus YBR229C, strain ROT2, stronger effect = lower value
# [3] = S. cerevisiae deletion strains, locus YDL101C, strain DUN1, stronger effect = lower value
# [4] = S. cerevisiae deletion strains, locus YDR150W, strain NUM1, stronger effect = lower value
# [5] = S. cerevisiae deletion strains, locus YEL061C, strain CIN8, stronger effect = lower value
# [6] = S. cerevisiae deletion strains, locus YGR078C, strain PAC10, stronger effect = lower value
# [7] = S. cerevisiae deletion strains, locus YHR030C, strain SLT2, stronger effect = lower value
# [8] = S. cerevisiae deletion strains, locus YHR087W, strain rtc3, stronger effect = lower value
# [9] = S. cerevisiae deletion strains, locus YJL187C, strain SWE1, stronger effect = lower value
# [10] = S. cerevisiae deletion strains, locus YJR043C, strain POL32, stronger effect = lower value
# [11] = S. cerevisiae deletion strains, locus YJR075W, strain HOC1, stronger effect = lower value
# [12] = S. cerevisiae deletion strains, locus YLR039C, strain RIC1, stronger effect = lower value
# [13] = S. cerevisiae deletion strains, locus YLR058C, strain SHM2 (second series), stronger effect = lower value
# [14] = S. cerevisiae deletion strains, locus YLR085C, strain ARP6, stronger effect = lower value
# [15] = S. cerevisiae deletion strains, locus YLR262C, strain YPT6, stronger effect = lower value
# [16] = S. cerevisiae deletion strains, locus YML094W, strain GIM5, stronger effect = lower value
# [17] = S. cerevisiae deletion strains, locus YMR219W, strain ESC1, stronger effect = lower value
# [18] = S. cerevisiae deletion strains, locus YMR263W, strain SAP30, stronger effect = lower value
# [19] = S. cerevisiae deletion strains, locus YNL153C, strain GIM3, stronger effect = lower value
# [20] = S. cerevisiae deletion strains, locus YNL298W, strain CLA4 (second series), stronger effect = lower value
# [21] = S. cerevisiae deletion strains, locus YNL322C, strain KRE1, stronger effect = lower value
# [22] = S. cerevisiae deletion strains, locus YNR030W, strain Alg12, stronger effect = lower value
# [23] = S. cerevisiae deletion strains, locus YPL055C, strain LGE1, stronger effect = lower value
# [24] = S. cerevisiae deletion strains, locus YPL241C, strain CIN2, stronger effect = lower value
# [25] = S. cerevisiae deletion strains, locus YPR135W, strain CTF4, stronger effect = lower value
# [26] = S. cerevisiae strains, strain wild type, stronger effect = lower value
structure (smiles),measurement,setting,value
CC/C(=N/Oc1ccc(C(F)(F)F)cn1)c1ccc(-c2ccccc2F)cc1,normalized growth,[1],1.01
same,normalized growth,[2],1.01
same,normalized growth,[3],0.995
same,normalized growth,[4],0.981
same,normalized growth,[5],0.992
same,normalized growth,[6],1.01
same,normalized growth,[7],1.12
same,normalized growth,[8],1.02
same,normalized growth,[9],0.999
same,normalized growth,[10],0.987
same,normalized growth,[11],0.991
same,normalized growth,[12],1.03
same,normalized growth,[13],0.999
same,normalized growth,[14],1.04
same,normalized growth,[15],1.03
same,normalized growth,[16],1.01
same,normalized growth,[17],1
same,normalized growth,[18],0.996
same,normalized growth,[19],1
same,normalized growth,[20],1.05
same,normalized growth,[21],0.986
same,normalized growth,[22],1.02
same,normalized growth,"S. cerevisiae deletion strains, locus YOL006C, strain TOP1, stronger effect = lower value",1.06
same,normalized growth,[23],0.984
same,normalized growth,[24],1.01
same,normalized growth,[25],1.05
same,normalized growth,[26],1.02
COC(=O)c1ccc(-c2ccccc2F)cc1,normalized growth,[1],0.984
same,normalized growth,[2],0.982
same,normalized growth,[3],0.987
same,normalized growth,"S. cerevisiae deletion strains, locus YDL134C, strain PPH21, stronger effect = lower value",0.974
same,normalized growth,[4],0.971
same,normalized growth,[5],0.927
same,normalized growth,[6],0.962
same,normalized growth,[7],0.681 (active)
same,normalized growth,[8],0.968
same,normalized growth,[9],0.961
same,normalized growth,[10],0.94
same,normalized growth,[11],0.893
same,normalized growth,"S. cerevisiae deletion strains, locus YKL190W, strain CNB1, stronger effect = lower value",0.857 (active)
same,normalized growth,[12],0.796
same,normalized growth,[13],0.99
same,normalized growth,[14],0.696 (active)
same,normalized growth,[15],0.929
same,normalized growth,[16],0.958
same,normalized growth,[17],0.991
same,normalized growth,[18],0.971
same,normalized growth,[19],0.968
same,normalized growth,[20],0.897
same,normalized growth,[21],0.999
same,normalized growth,[22],0.957
same,normalized growth,[23],0.917
same,normalized growth,[24],0.89
same,normalized growth,[25],0.786
same,normalized growth,[26],0.901 (active)
COC(=O)c1ccc(C(=O)OC)nc1,normalized growth,[1],1
same,normalized growth,[2],0.994
same,normalized growth,[3],0.977
same,normalized growth,[4],0.976
same,normalized growth,[5],0.999
same,normalized growth,[6],0.997
same,normalized growth,[7],0.982
same,normalized growth,[8],0.995
same,normalized growth,[10],1
same,normalized growth,[11],0.993
same,normalized growth,[12],0.973
same,normalized growth,[13],1
same,normalized growth,[14],1.01
same,normalized growth,[15],0.984
same,normalized growth,[16],0.942
same,normalized growth,[17],0.998
same,normalized growth,[18],1.02
same,normalized growth,"S. cerevisiae deletion strains, locus YNL128W, strain TEP1, stronger effect = lower value",0.987
same,normalized growth,[19],1
same,normalized growth,[20],1
same,normalized growth,[21],0.992
same,normalized growth,[22],0.998
same,normalized growth,[23],0.991
same,normalized growth,[24],0.949
same,normalized growth,[25],0.967
same,normalized growth,[26],0.989
